Potency, outcome and max response data for 8 molecules are collected here from PubChem BioAssay (NCATS).

Structures are written as SMILES. Inconclusive results are not listed. Activity calls are given as the source filed them. Unless noted, the call rests on the fitted dose curve; in most records, active means well fitted curve in the direction sought with a large enough effect; inconclusive means small, poorly fitted or top-dose-only effect, or another doubt; inactive means no such curve, though single readings can be large; an effect the other way counts as inactive or inconclusive.

A short description of assay [1]: Cell Viability - Hek293 (AID 427;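 active means compounds whose dose-response curve shows a full or clear partial loss of cell viability, called from curve shape rather than a numeric limit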;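 further: potency means the concentration at half of the fitted maximal effect; cells exposed to compound for 40 hours at 37 °C before reading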). Conditions: qHTS. In short, it runs like this:
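Luminescent ATP read-out (CellTiter-Glo, 20 min RT) after 40 hr compound exposure at 37 °C in complete medium. Signal normalized to DMSO (basal) and 100 uM tamoxifen (100% inhibition); concentration-response fitted with the standard Hill equation to give AC50.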

Assay [2] can be described thus: Cell Viability - SH-SY5Y (AID 544).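 Further: cells exposed to compound for 40 hours; nearly all actives have a fitted effect of over 55% in size.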 Further: potency means the concentration at half of the fitted maximal effect.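 On viability change, negative = cytotoxic: 0% = DMSO alone and -100% = 100 µM tamoxifen.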 As to conditions: SH-SY5Y neuroblastoma cell viability; viability change, negative = cytotoxic: at 92.2 µM (top of the series). In short, it runs like this:
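Quantitative HTS in SH-SY5Y neuroblastoma cells, 40 hr treatment at 37 °C, ATP content by luciferase luminescence; AC50 from Hill fits.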

Assay [3] in a line: Cell Viability - Mesenchymal (AID 546).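 Further: cells exposed to compound for 40 hours before reading.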 Further: potency means the concentration at half of the fitted maximal effect. Conditions: mesenchymal cells viability, qHTS; series mostly up to 91.7 µM. In short, it runs like this: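 CellTiter-Glo luminescence (intracellular ATP, 20 min room temperature) after 40 hr compound exposure at 37 °C of 1000 glomerulus-derived human kidney mesenchymal cells/well; AC50 values obtained by fitting qHTS concentration-response data to the Hill equation.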

The target in assay [4] is Cytochrome P450 3A4 (Homo sapiens) (UniProt P08684). Kind of assay: qHTS Assay for Inhibitors and Substrates of Cytochrome P450 3A4 (AID 884). Further: on the % scale 0 is the no-effect control and ±100 the full control effect; nearly all actives have a fitted effect of over 50% in size. As to conditions: recombinant CYP3A4, Luciferin-PPXE luminescence; series mostly up to 57.1 µM. The method in brief:
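Luminescent readout of luciferin produced by CYP3A4 (20 nM) dealkylation of Luciferin-PPXE, 25 uM (its KM). NADPH-driven reaction ran 60 min at RT after 10 min compound preincubation; data scaled to 57 uM ketoconazole as 100% inhibition.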

Assay [5] is described as follows: MultiTox-Fluor Cytotoxicity Assay - LYMP1-002 - Dead Cells (AID 960).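 Further: 0% = DMSO and 100% = tetraoctylammonium bromide; nearly all actives have a fitted effect of over 60% in size.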 Conditions: LYMP1-002 lymphoblastoid cells, dead-cell protease fluorescence; series mostly up to 46.1 µM. The method in brief: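 Concentration-dependent increases in membrane-leaked protease activity are quantified in LYMP1-002 cells after 16 hr treatment; values are normalized against DMSO and tetraoctylammonium bromide (15 uM) controls and AC50 derived by Hill modeling.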

The nature of assay [6]: Cell Viability - LYMP2-005 (AID 967).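 Further: plate controls were DMSO only for no effect and 92 µM tetraoctylammonium bromide control for full effect.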 Conditions: LYMP2-005 lymphoblastoid cell viability; series mostly up to 92.2 µM. The method in brief:
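Human lymphoblastoid LYMP2-005 cells, 2,500 per well in complete medium, rested 5 h at 37C then compound-treated 24 h at 37C. Intracellular ATP read by CellTiter-Glo luminescence after 30 min at room temperature; AC50 from Hill-equation fits of concentration-response data.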

Assay [7] in a line: Cell Viability - LYMP2-010 (AID 981).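 Further: cells exposed to compound for 24 hours at 37 °C; nearly all actives have a fitted effect of over 55% in size.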 Further: potency means the concentration at half of the fitted maximal effect. As to conditions: LYMP2-010 lymphoblastoid cell viability, qHTS; series mostly up to 92.2 µM. In short, it runs like this:
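This 24 hr viability screen uses LYMP2-010 lymphoblastoid cells, quantifies ATP via luciferase luminescence, and derives AC50 from Hill fits of qHTS concentration-response data.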

A short description of assay [8]: Cell Viability - LYMP2-026 (AID 989). Further: on the % scale 0 is the no-effect control and ±100 the full control effect; nearly all actives have a fitted effect of over 50% in size. As to conditions: LYMP2-026 lymphoblastoid cell viability, qHTS; series mostly up to 92.2 µM. The method in brief: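 Acute toxicity screen in complete culture medium, with 24 hr compound exposure at 37 C. Viability read as cellular ATP via luciferase reaction, with tetraoctylammonium bromide (6.4pM to 92 uM) as positive control.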

A short description of assay [9]: Cell Viability - LYMP1-002 - Assay at 40 hr (AID 994).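 Further: 0% = DMSO only and full inhibition = 92 µM tetraoctylammonium bromide; nearly all actives have a fitted effect of over 60% in size.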 As to conditions: LYMP1-002 lymphoblastoid cell viability; series mostly up to 92.2 µM. In short, it runs like this:
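Concentration-dependent ATP loss after 40 hr treatment at 37 C defined toxicity; AC50 values were obtained by fitting the standard Hill equation.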

The target in assay [10] is Peroxisome proliferator-activated receptor gamma (Homo sapiens) (UniProt P37231). Kind of assay: qHTS assay for small molecule agonists of peroxisome proliferator-activated receptor gamma signaling (AID 588536; active means well fitted curve in the direction sought with a large enough effect in the signal ratio, with a control signal flat, not every such curve was filed as active; the % refers to the signal ratio;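 further: 0% = DMSO basal wells and 100% = rosiglitazone at 2 µM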). As to conditions: HEK293 PPARg-UAS-bla, beta-lactamase ratio, 16 h, percent of rosiglitazone response, DMSO as zero; series mostly up to 76.7 µM. In short, it runs like this: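 Compound treatment: 16 h, 37 C, HEK293 GeneBLAzer cells. Detection: CCF4, 2 h RT. Values: Hill-fit EC50, efficacy as % of 2 uM rosiglitazone.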
Peroxisome proliferator-activated receptor gamma (Homo sapiens), sequence (P37231 whole entry, looked up): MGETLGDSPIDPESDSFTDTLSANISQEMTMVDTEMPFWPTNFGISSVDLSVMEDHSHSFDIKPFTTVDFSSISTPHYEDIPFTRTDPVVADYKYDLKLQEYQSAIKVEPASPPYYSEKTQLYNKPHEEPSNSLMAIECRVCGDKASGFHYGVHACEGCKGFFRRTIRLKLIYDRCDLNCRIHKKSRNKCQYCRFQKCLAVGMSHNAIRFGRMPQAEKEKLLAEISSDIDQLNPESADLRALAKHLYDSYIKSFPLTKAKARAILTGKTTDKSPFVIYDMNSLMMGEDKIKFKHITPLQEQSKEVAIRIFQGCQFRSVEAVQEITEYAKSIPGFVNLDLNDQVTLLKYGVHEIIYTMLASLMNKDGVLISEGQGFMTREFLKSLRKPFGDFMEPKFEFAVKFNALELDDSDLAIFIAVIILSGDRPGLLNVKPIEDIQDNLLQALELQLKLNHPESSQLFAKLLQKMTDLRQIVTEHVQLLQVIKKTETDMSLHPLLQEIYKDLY

Assay [11] is described as follows: qHTS assay for small molecule agonists of retinoid X receptor alpha signaling (AID 588544; calls by dose curve). Conditions: HEK293T RXRa-UAS-bla, beta-lactamase reporter, 18 h; 530 nm emission.
Assay [12] deals with Retinoic acid receptor RXR-alpha (Homo sapiens) (UniProt P19793). The assay is described as above. Conditions: HEK293T RXRa-UAS-bla, beta-lactamase reporter, 18 h; series mostly up to 76.7 µM.
Retinoic acid receptor RXR-alpha (Homo sapiens), sequence (P19793 whole entry, looked up): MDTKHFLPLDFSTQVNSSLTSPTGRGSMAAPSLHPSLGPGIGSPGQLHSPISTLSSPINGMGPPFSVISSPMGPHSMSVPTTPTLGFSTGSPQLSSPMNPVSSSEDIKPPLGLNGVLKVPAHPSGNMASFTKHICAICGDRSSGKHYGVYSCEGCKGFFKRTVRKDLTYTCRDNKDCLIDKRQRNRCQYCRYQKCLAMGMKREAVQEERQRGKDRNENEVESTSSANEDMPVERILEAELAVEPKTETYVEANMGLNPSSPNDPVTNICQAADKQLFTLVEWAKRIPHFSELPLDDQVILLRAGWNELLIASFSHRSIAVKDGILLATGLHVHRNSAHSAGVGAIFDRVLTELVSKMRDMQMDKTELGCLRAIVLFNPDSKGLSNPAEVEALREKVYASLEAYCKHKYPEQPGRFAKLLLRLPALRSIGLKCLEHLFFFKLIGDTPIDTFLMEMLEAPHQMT
Assay [13] deals with Thyroid hormone receptor beta (Homo sapiens) (UniProt P10828). The assay can be described thus: qHTS assay for small molecule agonists of thyroid hormone receptor beta signaling (AID 588545; calls by dose curve). Conditions: TR-UAS-bla GripTite HEK 293, beta-lactamase ratio, agonist mode, 18 h; series mostly up to 76.7 µM. The method in brief: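 In this cell-based screen, titrated compounds act on HEK 293 cells held in medium with 2% charcoal/dextran FBS, NEAA and pyruvate for 18 hrs at 37 C. Responses are expressed relative to T3 (10 nM) as 100% and basal DMSO as 0%.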
Thyroid hormone receptor beta (Homo sapiens), sequence (P10828 whole entry, looked up): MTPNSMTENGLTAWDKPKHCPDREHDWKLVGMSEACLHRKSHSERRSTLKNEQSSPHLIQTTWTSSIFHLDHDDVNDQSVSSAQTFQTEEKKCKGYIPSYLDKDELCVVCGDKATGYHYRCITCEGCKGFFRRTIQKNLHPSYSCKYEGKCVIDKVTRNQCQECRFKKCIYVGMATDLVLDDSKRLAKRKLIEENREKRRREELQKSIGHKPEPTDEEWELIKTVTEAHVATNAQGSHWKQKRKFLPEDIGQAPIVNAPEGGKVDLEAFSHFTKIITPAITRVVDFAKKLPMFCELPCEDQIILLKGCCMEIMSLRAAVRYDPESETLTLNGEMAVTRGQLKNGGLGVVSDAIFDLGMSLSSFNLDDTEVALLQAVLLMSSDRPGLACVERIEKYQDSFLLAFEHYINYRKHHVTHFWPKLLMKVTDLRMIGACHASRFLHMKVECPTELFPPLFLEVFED

Assay [14] is described as follows: qHTS assay for small molecule antagonists of retinoid X receptor alpha signaling (AID 588546).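 Further: cells stimulated with 9-cis-retinoic acid as agonist; on the % scale 0 is the no-effect control and ±100 the full control effect.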 Conditions: HEK293T RXRa-UAS-bla, beta-lactamase ratio, antagonist mode; measured here: W530 green channel, cytotoxicity proxy. In short, it runs like this: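 Beta-lactamase reporter inhibition, read as CCF4 fluorescence ratio (ex 405, em 460/530 nm) after 2 h at RT. HEK293T UAS-bla cells, 2500/well, were stimulated with 9-cis-RA at 500 or 100 nM final alongside test compound for 18 h at 37 C.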

Assay [15] has as its target Tumor necrosis factor (Homo sapiens) (UniProt P01375). The assay can be described thus: qHTS assay to identify small molecules that stimulate Tumor Necrosis Factor-alpha (TNF-alpha) secretion (AID 651757; active means well fitted curve in the direction sought with a large enough effect in the signal ratio; the % refers to the signal ratio; further: 0% is about no effect). Conditions: Human cells, HTRF 665/615 ratio; series mostly up to 92.2 µM. In short, it runs like this: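 Using 3000 THP-1 cells per well, compounds and controls were applied for 17 hrs at 37 C. Detection followed with two labeled anti-TNF-alpha antibodies (cryptate donor, XL665 acceptor) for 3 hr at room temperature, measured by TR-FRET.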

Assay [16] concerns the target Nuclear receptor subfamily 1 group I member 2 (Rattus norvegicus) (UniProt Q9R1A7). The assay can be described thus: qHTS assay for small molecule activators of the rat pregnane X receptor (rPXR) signaling pathway (AID 651751; call rule not given here; further: 0% is about no effect). Conditions: rPXR reporter cells, luciferase (One-Glo), 24 h.
A short description of assay [17]: Cell Viability - Jurkat (AID 426;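 active means dose-dependent loss of cell ATP signal giving a full or clear fitted curve, ranked by lower potency value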;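 further: potency means the concentration at half of the fitted maximal effect; cells exposed to compound for 40 hours at 37 °C before ATP read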). As to conditions: qHTS. In short, it runs like this:
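Cytotoxicity was scored as loss of cellular ATP, measured by luciferase-based luminescence, in Jurkat clone E6-1 cells after 40 h compound treatment; tamoxifen and doxorubicin served as positive controls.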

Assay [18] in a line: Cell Viability - LYMP2-019 (AID 973). Further: nearly all actives have a fitted effect of over 55% in size. Further: potency means the concentration at half of the fitted maximal effect. As to conditions: LYMP2-019 lymphoblastoid cell line viability; series mostly up to 92.2 µM. The method in brief: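 AC50 values come from Hill-equation modelling of qHTS concentration-response curves, where viability is measured as luciferase-based ATP luminescence in the lymphoblastoid line after 24 hr compound exposure in complete culture medium.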

Assay [19] is described as follows: Cell Viability - LYMP2-024 (AID 988). Further: nearly all actives have a fitted effect of over 60% in size. Further: potency means the concentration at half of the fitted maximal effect. As to conditions: LYMP2-024 lymphoblastoid cell viability; series mostly up to 92.2 µM. In short, it runs like this:
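Cells at 2500 per well received compound for 24 hr after a 5 hr settling period. Viability was scored by CellTiter-Glo luminescence, with AC50 from Hill fits.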

A short description of assay [20]: qHTS assay for small molecule antagonists of the retinoid-related orphan receptor gamma (ROR-gamma) signaling pathway - cell viability counter screen (AID 720652; active means well fitted curve in the direction sought with a large enough effect in the repeat runs; an effect the other way counts as inactive or inconclusive;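 further: compound exposure lasted 16 hr before ATP read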; further: potency means the concentration at half of the fitted maximal effect). As to conditions: RORgamma reporter cell line viability counter screen; series mostly up to 92.2 µM. In short, it runs like this: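 ATP-based viability readout in the ROR-gamma reporter CHO cells after 16 hr compound exposure under doxycycline induction.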

Tumor necrosis factor (Homo sapiens), sequence (P01375 whole entry, looked up): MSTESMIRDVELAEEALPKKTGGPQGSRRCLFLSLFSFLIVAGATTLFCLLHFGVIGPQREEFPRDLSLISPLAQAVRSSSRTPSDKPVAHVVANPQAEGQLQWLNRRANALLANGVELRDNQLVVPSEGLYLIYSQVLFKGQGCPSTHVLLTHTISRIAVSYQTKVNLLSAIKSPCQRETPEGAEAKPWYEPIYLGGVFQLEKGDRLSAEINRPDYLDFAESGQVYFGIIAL
Nuclear receptor subfamily 1 group I member 2 (Rattus norvegicus), sequence (Q9R1A7 whole entry, looked up): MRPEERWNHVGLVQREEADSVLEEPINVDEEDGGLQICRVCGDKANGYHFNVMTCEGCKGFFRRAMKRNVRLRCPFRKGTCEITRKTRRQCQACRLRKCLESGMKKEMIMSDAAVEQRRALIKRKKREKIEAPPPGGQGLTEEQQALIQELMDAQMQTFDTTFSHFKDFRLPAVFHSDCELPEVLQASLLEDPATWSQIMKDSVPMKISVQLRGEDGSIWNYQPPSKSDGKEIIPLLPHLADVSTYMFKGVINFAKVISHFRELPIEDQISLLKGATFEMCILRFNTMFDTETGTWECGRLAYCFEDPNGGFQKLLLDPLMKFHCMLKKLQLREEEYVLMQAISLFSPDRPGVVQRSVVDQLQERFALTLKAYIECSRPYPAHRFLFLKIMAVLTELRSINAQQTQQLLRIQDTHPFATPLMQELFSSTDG
Cytochrome P450 3A4 (Homo sapiens), sequence (P08684 whole entry, looked up): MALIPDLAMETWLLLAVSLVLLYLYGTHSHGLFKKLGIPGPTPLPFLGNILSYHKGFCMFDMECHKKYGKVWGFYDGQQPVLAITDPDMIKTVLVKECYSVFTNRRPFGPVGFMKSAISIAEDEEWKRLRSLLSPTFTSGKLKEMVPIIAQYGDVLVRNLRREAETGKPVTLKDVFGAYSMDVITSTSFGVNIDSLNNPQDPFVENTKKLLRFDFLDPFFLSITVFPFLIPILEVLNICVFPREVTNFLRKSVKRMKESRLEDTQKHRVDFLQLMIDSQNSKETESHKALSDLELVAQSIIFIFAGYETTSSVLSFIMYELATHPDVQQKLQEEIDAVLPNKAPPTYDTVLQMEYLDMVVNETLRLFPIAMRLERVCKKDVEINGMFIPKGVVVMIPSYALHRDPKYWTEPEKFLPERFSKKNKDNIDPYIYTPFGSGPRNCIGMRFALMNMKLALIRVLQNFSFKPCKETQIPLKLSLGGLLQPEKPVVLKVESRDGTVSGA

Turning to `N#CC(Br)Br`, the Potency in assay [1] is > 92 µM (inactive); in assay [7], 50.1 µM (active). In addition, the Potency result in [2], in assay [3], in assay [4], in assay [5], in assay [6] and in assay [8] was “inactive” in each case. The Potency result in assay [9] and in [13] was “inactive” throughout. Moreover, the outcome in [10], in [12] and in [15] was inactive. Besides, the results for the max response in assay [11], in assay [14] and in [16] were 0.349%, -2.67% and -7.42% (inactive), respectively.

In the case of `O=[N+]([O-])/C=C/c1ccccc1`, the Potency was 9.79 µM (active) in assay [17]; 12.6 µM (active) in assay [2]; 25.1 µM (active) in assay [3]; 39.8 µM (active) in assay [18]; 39.8 µM (active) in [19]; 37.6 µM (active) in assay [20]. The Potency result in assay [4], in assay [5], in [6], in assay [9] and in assay [13] was “inactive” throughout. Further, the outcome in assay [10], in assay [12] and in assay [15] was inactive. In addition, the max response was -4.59% in assay [11] and -11.2% in assay [14].

`CC(C)[N+](=O)[O-]`: the Potency in [1] was > 92 µM (inactive). Moreover, the Potency entry in assay [2], in assay [3], in assay [4], in assay [5], in [6] and in assay [18] was “inactive” throughout. Moreover, the Potency entry in assay [7], in [19], in assay [8], in assay [9] and in assay [13] was “inactive” throughout. Moreover, the result in assay [10], in assay [12] and in assay [15] was inactive. The figures for the max response in assay [11], in assay [14] and in [16] were 5.89%, 10.7% and 1.27% (inactive), respectively.

With `O=[N+]([O-])c1ccccc1-c1ccccc1`, the Potency in [17] and in [1] was > 92 µM (inactive) each time. Moreover, the Potency entry in [2], in assay [3], in assay [4], in assay [5], in assay [6] and in assay [18] was “inactive” in each case. For the same molecule, the Potency entry in [19], in assay [8], in assay [9], in [13] and in assay [20] was “inactive” throughout. In addition, the result in assay [10], in [12] and in [15] was inactive. For the same molecule, the max response in assay [11] was -6.95%; in assay [14], -2.63%; in [16], 0.722% (inactive).

As to `FC(Cl)(Cl)Cl`, the Potency in assay [17] and in [1] was > 92 µM (inactive) in each case. For the same molecule, the Potency result in assay [2], in assay [3], in assay [4], in [6], in assay [18] and in [7] was “inactive” throughout. The Potency entry in assay [19], in assay [8], in [9], in assay [13] and in assay [20] was “inactive” in each case. The result in assay [10], in assay [12] and in assay [15] was inactive. Moreover, the max response was -11.5% in [11] and -8.6% in assay [14].

Turning to `CCC#N`, the Potency in assay [17] and in assay [1] was > 92 µM (inactive) each time. Also, the Potency result in assay [2], in assay [3], in [4], in assay [5], in [6] and in assay [18] was “inactive” throughout. The Potency result in [7], in assay [19], in [8], in assay [9], in assay [13] and in assay [20] was “inactive” each time. Further, the max response was 3.48% in assay [11], 15.9% in [14] and -2.01% (inactive) in assay [16]. Further, the call in [12] and in assay [15] was inactive.

On to `CC(C)CON=O`, for which, in [1], the Potency was > 92 µM (inactive). Further, the Potency entry in assay [2], in assay [3], in assay [4], in assay [5], in assay [6] and in assay [18] was “inactive” in each case. The Potency result in assay [7], in assay [19], in assay [8] and in assay [9] was “inactive” throughout. For the same molecule, the result in assay [10], in assay [12] and in assay [15] was inactive. The max response in assay [11] is 6.03%; in assay [14], -4.96%; in assay [16], 4.86% (inactive).

Turning to `Nn1cnnc1`, the Potency in assay [17] and in assay [1] was > 92 µM (inactive) in each case. In addition, the Potency result in [2], in assay [4], in [5], in assay [6], in [18] and in assay [19] was “inactive” each time. In addition, the Potency entry in assay [8], in assay [9], in [13] and in assay [20] was “inactive” each time. The max response in [11] was 6.31%; in assay [14], -0.424%; in assay [16], 2.65% (inactive). Also, the molecule was classed as inactive in assay [12] and in [15].
